About 8,800 targets were measured; listed, in parts, are those with a hit and a random draw of the rest. About 0.5% of all pairs of compound and target were hits.
What was measured:
Assay in all cases: log2 fold change, soluble protein after heating vs DMSO (PISA); higher = thermal stabilisation; K562 lysate, 10 uM; active = over 0.2 and 3.5 SD of the protein, either way, in both replicates (recomputed)
[1] = compound: Cc1cn(-c2cc(NC(=O)c3ccc(C)c(Nc4nccc(-c5cccnc5)n4)c3)cc(C(F)(F)F)c2)cn1 [nilotinib]
In short: (§1)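 The values are log-two fold changes in thermal stability compared with solvent controls and come from duplicates. They were obtained by TMTpro 16plex LC-MS/MS, with channel sums equalised, on the supernatant after 21,000xg for 90 min. That supernatant came from crude K562 extract at 1 mg/mL protein treated with 10 μM compound for 30 min, heated for 3 min across 48°C-58°C, pooled and brought to 0.5% NP-40 at 4°C.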

[2] = compound: Cc1nc(Nc2n[nH]c3c2CN(C(=O)N[C@H](CN(C)C)c2ccccc2)C3(C)C)c2sccc2n1
In short: as §1

[3] = compound: Cc1nc(Nc2ncc(C(=O)Nc3c(C)cccc3Cl)s2)cc(N2CCN(CCO)CC2)n1 [dasatinib]
In short: as §1

[4] = compound: Cc1ncc(-c2ccnc(Nc3ccc(S(C)(=O)=O)cc3)n2)n1C(C)C
In short: as §1

[5] = compound: Cn1cc(-c2ccc3c(c2)CCN3C(=O)Cc2cccc(C(F)(F)F)c2)c2c(N)ncnc21
In short: as §1

[6] = compound: Cn1cc(CNCC2CCN(c3ncc(C(=O)NO)cn3)CC2)c2ccccc21 [quisinostat]
In short: as §1

[7] = compound: Cn1cncc1[C@@](N)(c1ccc(Cl)cc1)c1ccc2c(c1)c(-c1cccc(Cl)c1)cc(=O)n2C [tipifarnib]
In short: as §1

[8] = compound: NC(=O)Nc1cc(-c2cccc(F)c2)sc1C(=O)N[C@H]1CCCNC1
In short: as §1

[9] = compound: NC(=O)c1cnc(N[C@@H]2CCCC[C@@H]2N)nc1Nc1cccc(-n2nccn2)c1
In short: as §1

[10] = compound: NC1(c2ccc(-c3nc4ccn5c(=O)[nH]nc5c4cc3-c3ccccc3)cc2)CCC1
In short: as §1

[11] = compound: NCC(=O)Nc1ccc(-n2nc(C(F)(F)F)cc2-c2ccc3c(ccc4ccccc43)c2)cc1
In short: as §1

[12] = compound: O=C(CCCCCCC(=O)Nc1ccccc1)NO [vorinostat]
In short: as §1

[13] = compound: O=C(O)c1ccc2c(c1)nc(Nc1cccc(Cl)c1)c1ccncc12 [silmitasertib]
In short: as §1

[14] = compound: O=C1NC(=O)C(c2cnc3ccccn23)=C1c1cn2c3c(cc(F)cc13)CN(C(=O)N1CCCCC1)CC2
In short: as §1

[15] = compound: c1cn2cc(-c3ccc4cn[nH]c4c3)nc(Nc3ccc(N4CCOCC4)cc3)c2n1 [entospletinib]
In short: as §1

Measured: log2 fold change

MAP11 (UniProt Q8WVR3)
Chain of UniProt Q8WVR3 (Q8WVR3 whole entry, looked up): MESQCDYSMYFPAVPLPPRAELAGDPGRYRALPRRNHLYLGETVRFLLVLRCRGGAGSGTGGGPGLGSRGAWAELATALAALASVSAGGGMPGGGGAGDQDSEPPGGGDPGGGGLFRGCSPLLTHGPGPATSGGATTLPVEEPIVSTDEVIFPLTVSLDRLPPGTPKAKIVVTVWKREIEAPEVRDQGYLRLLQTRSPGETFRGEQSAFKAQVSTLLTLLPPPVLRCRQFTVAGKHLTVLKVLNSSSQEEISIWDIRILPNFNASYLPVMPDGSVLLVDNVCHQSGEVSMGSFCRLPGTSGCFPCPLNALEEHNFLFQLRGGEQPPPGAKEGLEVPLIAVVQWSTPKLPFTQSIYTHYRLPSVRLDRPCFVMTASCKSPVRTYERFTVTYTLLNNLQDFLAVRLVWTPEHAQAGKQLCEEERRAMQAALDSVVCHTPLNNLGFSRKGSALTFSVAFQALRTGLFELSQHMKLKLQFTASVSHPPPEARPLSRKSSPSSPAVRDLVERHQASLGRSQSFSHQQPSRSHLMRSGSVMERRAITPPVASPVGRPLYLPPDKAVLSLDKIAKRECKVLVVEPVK
active: [12] -0.488
inactive: [1] -0.088 | [2] 0.002 | [3] 0.002 | [4] 0.021 | [5] -0.058 | [6] -0.026 | [7] -0.063 | [8] 0.037 | [9] -0.014 | [10] -0.007 | [11] -0.017 | [13] -0.015 | [14] 0.056 | [15] -0.131

KSR1 (UniProt Q8IVT5)
Chain of UniProt Q8IVT5 (Q8IVT5 whole entry, looked up): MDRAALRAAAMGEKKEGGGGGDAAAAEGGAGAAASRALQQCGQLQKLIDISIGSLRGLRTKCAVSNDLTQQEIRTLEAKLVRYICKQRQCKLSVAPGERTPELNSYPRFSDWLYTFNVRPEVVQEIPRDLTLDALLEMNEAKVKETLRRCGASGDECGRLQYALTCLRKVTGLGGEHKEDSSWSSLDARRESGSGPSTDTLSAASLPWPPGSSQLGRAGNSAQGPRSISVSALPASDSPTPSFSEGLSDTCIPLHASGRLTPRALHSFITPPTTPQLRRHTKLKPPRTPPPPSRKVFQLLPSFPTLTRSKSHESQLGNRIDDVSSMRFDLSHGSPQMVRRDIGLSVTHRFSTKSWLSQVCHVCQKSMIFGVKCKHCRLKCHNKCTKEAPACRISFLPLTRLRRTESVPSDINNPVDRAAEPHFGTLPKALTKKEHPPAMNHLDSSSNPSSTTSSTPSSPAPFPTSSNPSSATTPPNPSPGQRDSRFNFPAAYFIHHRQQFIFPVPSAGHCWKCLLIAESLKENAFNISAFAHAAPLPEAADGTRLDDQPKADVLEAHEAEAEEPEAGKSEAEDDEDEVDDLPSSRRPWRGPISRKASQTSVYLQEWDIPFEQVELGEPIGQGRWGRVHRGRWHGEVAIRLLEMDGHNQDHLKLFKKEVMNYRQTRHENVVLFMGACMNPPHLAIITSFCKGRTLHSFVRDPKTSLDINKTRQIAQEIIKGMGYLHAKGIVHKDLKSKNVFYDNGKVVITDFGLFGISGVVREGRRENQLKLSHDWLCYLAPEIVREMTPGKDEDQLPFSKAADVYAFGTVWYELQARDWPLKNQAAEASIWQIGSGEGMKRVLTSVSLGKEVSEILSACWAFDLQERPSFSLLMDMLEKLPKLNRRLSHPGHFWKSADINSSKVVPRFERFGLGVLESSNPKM
active: [12] -0.49
inactive: [1] 0 | [2] -0.04 | [3] -0.106 | [4] 0.056 | [5] 0.057 | [6] -0.015 | [7] -0.116 | [8] 0.069 | [9] 0.051 | [10] 0.003 | [11] 0.029 | [13] 0.081 | [14] 0.031 | [15] -0.025

MCUB (UniProt Q9NWR8)
Chain of UniProt Q9NWR8 (Q9NWR8 whole entry, looked up): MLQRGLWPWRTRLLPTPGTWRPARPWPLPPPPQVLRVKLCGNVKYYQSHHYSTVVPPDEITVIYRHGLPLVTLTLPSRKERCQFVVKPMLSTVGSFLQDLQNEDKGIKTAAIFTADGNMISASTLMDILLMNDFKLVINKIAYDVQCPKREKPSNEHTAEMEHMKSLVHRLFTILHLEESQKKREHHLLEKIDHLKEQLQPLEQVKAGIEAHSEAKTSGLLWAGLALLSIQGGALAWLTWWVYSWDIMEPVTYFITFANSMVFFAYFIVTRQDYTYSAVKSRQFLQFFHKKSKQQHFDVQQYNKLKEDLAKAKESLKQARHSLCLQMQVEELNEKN
inactive: [1] -0.142 | [2] 0.119 | [3] 0.075 | [4] -0.12 | [5] 0.122 | [6] -0.262 | [7] -0.112 | [8] 0.143 | [9] -0.008 | [10] -0.014 | [12] 0.129 | [13] 0.057 | [14] 0.027

MGST3 (UniProt O14880)
Chain of UniProt O14880 (O14880 whole entry, looked up): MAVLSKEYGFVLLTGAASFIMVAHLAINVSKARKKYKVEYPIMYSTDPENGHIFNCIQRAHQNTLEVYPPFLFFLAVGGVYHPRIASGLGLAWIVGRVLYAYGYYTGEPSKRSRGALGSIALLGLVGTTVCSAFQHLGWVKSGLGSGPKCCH
inactive: [1] 0.024 | [2] 0.016 | [3] 0.029 | [4] -0.019 | [5] -0.062 | [6] 0.016 | [7] -0.014 | [8] 0.009 | [9] -0.013 | [10] -0.031 | [11] -0.025 | [12] 0.128 | [13] 0 | [14] 0.033 | [15] 0.041

MPDZ (UniProt O75970)
active: [12] -0.59
inactive: [1] -0.097 | [2] 0.245 | [3] -0.082 | [4] -0.059 | [5] -0.049 | [6] -0.084 | [7] 0.328 | [8] -0.057 | [9] -0.041 | [10] 0.112 | [11] 0.058 | [13] 0.066 | [14] 0.177 | [15] -0.111

LRWD1 (UniProt Q9UFC0)
active: [12] -0.322
inactive: [1] 0.026 | [2] -0.05 | [3] -0.055 | [4] 0.017 | [5] 0.02 | [6] -0.132 | [7] 0.007 | [8] 0.053 | [9] 0.017 | [10] -0.033 | [11] -0.022 | [13] -0.008 | [14] -0.011 | [15] 0.006

MRPL30 isoform 2 (UniProt Q8TCC3)
inactive: [1] -0.048 | [2] -0.066 | [3] -0.038 | [4] 0.047 | [5] 0.03 | [6] -0.13 | [7] 0.052 | [8] -0.007 | [9] 0 | [10] 0.039 | [12] 0.041 | [13] -0.023 | [14] -0.012 | [15] -0.046

MRC2 (UniProt Q9UBG0)
inactive: [1] -0.001 | [2] -0.055 | [3] -0.201 | [4] 0.26 | [5] 0.073 | [6] -0.056 | [7] 0.083 | [8] 0.144 | [10] 0.068 | [12] 0.346 | [13] -0.051 | [14] -0.171 | [15] -0.055

MAP3K6 (UniProt O95382)
inactive: [1] 0.122 | [2] -0.023 | [4] 0.006 | [7] -0.011 | [11] -0.088 | [15] -0.043

MANEA (UniProt Q5SRI9)
Chain of UniProt Q5SRI9 (Q5SRI9 whole entry, looked up): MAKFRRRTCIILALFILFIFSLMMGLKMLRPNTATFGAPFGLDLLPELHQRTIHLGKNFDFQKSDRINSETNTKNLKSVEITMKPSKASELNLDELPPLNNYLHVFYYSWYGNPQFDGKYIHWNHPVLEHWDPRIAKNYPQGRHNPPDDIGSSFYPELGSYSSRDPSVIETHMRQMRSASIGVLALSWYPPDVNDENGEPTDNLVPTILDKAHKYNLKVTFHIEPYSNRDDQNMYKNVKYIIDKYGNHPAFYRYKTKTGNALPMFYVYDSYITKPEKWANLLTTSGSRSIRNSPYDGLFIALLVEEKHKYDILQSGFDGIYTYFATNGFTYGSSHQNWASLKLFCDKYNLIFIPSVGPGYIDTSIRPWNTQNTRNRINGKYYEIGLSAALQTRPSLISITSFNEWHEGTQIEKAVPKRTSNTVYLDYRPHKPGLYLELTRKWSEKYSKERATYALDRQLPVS
inactive: [3] -0.003 | [5] 0.046 | [6] 0.046 | [8] 0.05 | [9] 0.01 | [10] -0.044 | [11] 0 | [12] 0.217 | [13] -0.103 | [14] -0.047 | [15] 0.055

KIF18B (UniProt Q86Y91)
Chain of UniProt Q86Y91 (Q86Y91 whole entry, looked up): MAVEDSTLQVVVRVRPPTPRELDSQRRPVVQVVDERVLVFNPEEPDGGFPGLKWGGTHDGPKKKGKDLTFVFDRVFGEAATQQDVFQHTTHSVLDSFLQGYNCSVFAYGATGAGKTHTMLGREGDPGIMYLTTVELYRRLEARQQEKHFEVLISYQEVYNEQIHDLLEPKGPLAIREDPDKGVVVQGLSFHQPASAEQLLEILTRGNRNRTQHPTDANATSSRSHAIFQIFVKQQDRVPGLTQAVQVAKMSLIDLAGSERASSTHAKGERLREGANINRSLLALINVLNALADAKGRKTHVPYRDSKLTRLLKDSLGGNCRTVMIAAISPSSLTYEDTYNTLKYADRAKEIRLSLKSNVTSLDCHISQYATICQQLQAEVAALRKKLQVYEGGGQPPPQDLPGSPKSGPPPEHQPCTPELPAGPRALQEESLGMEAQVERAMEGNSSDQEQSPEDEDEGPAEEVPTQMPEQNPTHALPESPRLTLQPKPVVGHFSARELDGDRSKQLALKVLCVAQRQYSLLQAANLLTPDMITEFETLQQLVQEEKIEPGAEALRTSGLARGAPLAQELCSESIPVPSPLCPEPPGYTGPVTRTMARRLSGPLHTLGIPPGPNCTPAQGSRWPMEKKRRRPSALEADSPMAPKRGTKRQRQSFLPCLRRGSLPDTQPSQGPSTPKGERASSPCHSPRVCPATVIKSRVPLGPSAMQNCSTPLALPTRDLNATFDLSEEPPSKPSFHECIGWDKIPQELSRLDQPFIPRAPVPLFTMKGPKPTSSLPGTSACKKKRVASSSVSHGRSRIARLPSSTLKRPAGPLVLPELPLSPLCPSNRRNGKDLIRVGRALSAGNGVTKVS
inactive: [3] 0.073 | [5] 0.076 | [6] -0.025 | [8] 0.17 | [9] 0.025 | [14] -0.098 | [15] -0.035

MARF1 (UniProt Q9Y4F3)
Chain of UniProt Q9Y4F3 (Q9Y4F3 whole entry, looked up): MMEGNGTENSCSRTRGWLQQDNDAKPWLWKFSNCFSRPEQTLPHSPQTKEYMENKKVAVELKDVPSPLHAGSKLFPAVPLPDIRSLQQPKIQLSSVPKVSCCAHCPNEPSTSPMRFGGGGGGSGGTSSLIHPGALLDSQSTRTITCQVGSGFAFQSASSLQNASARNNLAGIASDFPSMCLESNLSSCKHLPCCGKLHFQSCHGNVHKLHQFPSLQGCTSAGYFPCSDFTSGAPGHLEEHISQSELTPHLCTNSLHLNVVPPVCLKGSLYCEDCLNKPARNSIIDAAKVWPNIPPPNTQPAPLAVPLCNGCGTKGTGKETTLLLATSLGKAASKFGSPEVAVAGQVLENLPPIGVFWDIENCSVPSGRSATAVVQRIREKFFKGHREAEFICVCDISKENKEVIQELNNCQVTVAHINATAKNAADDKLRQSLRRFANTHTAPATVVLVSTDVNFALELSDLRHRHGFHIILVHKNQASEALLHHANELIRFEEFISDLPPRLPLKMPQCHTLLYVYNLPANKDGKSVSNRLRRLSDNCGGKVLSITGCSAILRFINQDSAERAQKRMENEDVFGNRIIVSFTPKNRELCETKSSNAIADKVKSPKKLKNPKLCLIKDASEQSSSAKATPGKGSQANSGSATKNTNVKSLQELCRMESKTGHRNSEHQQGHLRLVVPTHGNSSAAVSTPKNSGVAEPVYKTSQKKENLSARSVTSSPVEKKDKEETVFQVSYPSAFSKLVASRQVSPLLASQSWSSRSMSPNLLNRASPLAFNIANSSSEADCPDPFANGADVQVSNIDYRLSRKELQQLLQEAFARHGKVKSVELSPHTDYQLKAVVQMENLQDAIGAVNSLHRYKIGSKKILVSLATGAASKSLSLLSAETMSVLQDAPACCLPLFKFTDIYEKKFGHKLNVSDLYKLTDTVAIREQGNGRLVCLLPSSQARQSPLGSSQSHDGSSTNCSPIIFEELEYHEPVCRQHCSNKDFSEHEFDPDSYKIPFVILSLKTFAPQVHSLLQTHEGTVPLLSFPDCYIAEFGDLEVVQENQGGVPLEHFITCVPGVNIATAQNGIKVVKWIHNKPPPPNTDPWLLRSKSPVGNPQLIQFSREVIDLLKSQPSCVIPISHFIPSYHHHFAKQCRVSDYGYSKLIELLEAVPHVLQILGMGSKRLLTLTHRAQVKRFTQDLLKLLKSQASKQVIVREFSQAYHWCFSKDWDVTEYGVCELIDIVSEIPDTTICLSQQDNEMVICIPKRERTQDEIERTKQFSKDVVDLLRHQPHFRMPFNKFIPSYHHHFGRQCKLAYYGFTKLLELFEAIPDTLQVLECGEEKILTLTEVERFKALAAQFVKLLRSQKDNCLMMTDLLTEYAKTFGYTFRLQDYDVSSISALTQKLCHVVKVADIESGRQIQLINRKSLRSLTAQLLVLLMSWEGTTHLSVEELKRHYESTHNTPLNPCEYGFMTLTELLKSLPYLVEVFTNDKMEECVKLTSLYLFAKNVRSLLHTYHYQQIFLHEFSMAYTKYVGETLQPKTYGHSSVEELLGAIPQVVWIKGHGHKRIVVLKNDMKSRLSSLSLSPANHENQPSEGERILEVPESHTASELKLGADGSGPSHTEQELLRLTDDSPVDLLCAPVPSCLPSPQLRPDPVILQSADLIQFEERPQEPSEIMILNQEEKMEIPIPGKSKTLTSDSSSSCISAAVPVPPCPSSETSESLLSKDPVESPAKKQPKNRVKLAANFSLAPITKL
inactive: [1] -0.064 | [2] 0.024 | [3] -0.031 | [4] 0.031 | [5] -0.03 | [6] -0.053 | [7] -0.062 | [8] 0.088 | [10] -0.035 | [11] 0.006 | [13] 0.003 | [14] -0.045 | [15] 0.049
active: [12] -0.471
